# Measurements from PubChem BioAssay AID1851 (National Center for Advancing Translational Sciences (NCATS), 2009).
# Hit rate of the full screen: of about 16,000 compounds, about 5,100 (32%) were called active. Inconclusive results (about 25%) are left out. The list shows a part of the results. Values without a mark were called inactive. The call rests on the fitted dose curve; in most records, active means well fitted curve in the direction sought with a large enough effect; inconclusive means small, poorly fitted or top-dose-only effect, or effect the other way; inactive means no such curve, though single readings can be large or run the other way.
# Molecular target: Cytochrome P450 3A4 (Homo sapiens) (UniProt P08684)
# Sequence (P08684 whole entry, looked up): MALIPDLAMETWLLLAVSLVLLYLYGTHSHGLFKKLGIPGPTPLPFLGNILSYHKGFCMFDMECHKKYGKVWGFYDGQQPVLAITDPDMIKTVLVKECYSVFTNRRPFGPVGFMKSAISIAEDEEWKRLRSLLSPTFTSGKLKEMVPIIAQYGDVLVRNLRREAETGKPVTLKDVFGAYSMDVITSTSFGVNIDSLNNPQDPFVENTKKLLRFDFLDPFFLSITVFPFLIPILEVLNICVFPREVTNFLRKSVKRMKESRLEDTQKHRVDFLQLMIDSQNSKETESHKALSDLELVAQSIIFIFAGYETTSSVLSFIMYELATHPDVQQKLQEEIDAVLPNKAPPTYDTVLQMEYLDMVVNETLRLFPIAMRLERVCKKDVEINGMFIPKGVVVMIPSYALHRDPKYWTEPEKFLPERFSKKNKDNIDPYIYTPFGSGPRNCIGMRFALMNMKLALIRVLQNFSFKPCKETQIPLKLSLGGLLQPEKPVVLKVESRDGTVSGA
# Test: Cytochrome panel assay with activity outcomes
# Settings: recombinant CYP, pro-luciferin dealkylation, luminescence, p450-cyp3a4; series mostly up to 57.1 µM
# On the % scale 0 is the no-effect control and ±100 the full control effect.
Structure (SMILES),AC50,"activity, negative = inhibition"
COCc1cc(=O)[nH]c2cc(NC(=O)C(F)(F)F)c(C)cc12,–,-1.96% [at 11.4 µM]
COC(=O)N1CCC2(CCCN(Cc3ccccc3)C2)CC1,inactive,–
CCN(CC(=O)Nc1ccc(N2CCOCC2)cc1)Cc1nc2ccccc2c(=O)[nH]1,inactive,–
COc1ccc(O[C@H]2C=C[C@@H](c3ccccc3)O[C@H]2CO/N=C\C[C@@H]2C=C[C@H](OC(C)=O)[C@H](COC(C)=O)O2)cc1,3.98 µM (active),–
CC(CO)(CO)Nc1ncnc2ccccc12,–,4.84% [at 11.4 µM]
COC(Cc1nnc(SC)n1-c1ccccc1)OC,inactive,–
COc1ccc(S(=O)(=O)N2CCc3ccccc3C2)cc1OC,15.8 µM (active),–
CS(=O)(=O)N1CCC[C@@]2(CCN(c3ccccc3)C2)C1,12.6 µM (active),–
CCC(=O)[C@@]1(C)[C@H](C)C[C@@H]2[C@@H]3CCC4=CC(=O)C=C[C@@]4(C)[C@H]3[C@H](O)C[C@]21C,inactive,–
O=C1Cc2c([nH]c3ccc(Br)cc23)-c2ccccc2N1,12.6 µM (active),–
NC(=O)c1ccccc1-c1nc(-n2ccnc2)c2ccccc2n1,3.98 µM (active),–
COCCn1c(=O)c(-c2cccc(C#N)c2)nc2cnc(Oc3ccccc3)nc21,25.1 µM (active),–
Cc1cccc(NC(=O)N(Cc2nc3ccccc3c(=O)[nH]2)C2CCCC2)c1,15.8 µM (active),–
O=C(CN(c1ccccc1)S(=O)(=O)c1ccccc1[N+](=O)[O-])NN=C1CCCCCCC1,inactive,–
Cc1noc(C)c1C(=O)N1CCC2(CCN(Cc3nccs3)CC2)CC1,inactive,–
CN(C)S(=O)(=O)Oc1cccc(C(=O)Nc2ccccc2Cl)c1,–,-12.3% [at 11.4 µM]
N#CCCn1c(=O)c(-c2ccc(F)cc2)nc2cnc(OCc3ccccc3)nc21,15.8 µM (active),–
CNc1c2c(nn1C)CCCC2,inactive,–
O=C(Cc1ccc(Br)cc1)OCC(=O)c1ccc2c(c1)OCCO2,–,-3.84% [at 2.29 µM]
CO[C@@H]1COC(=O)[C@H](C)NC(=O)C/C=C\[C@@H](C)[C@@H](NS(=O)(=O)c2ccc(C)cc2)COC(=O)C/C=C\[C@@H]1C,–,5.93% [at 11.4 µM]
CN(C)c1ncc2nc(-c3ccccc3)c(=O)n(CCc3ccccc3)c2n1,inactive,–
COC(=O)C/C=C\[C@@H](C)[C@@H](/C=N\O[C@@H](C)CN1CCCc2nc(C)c(C)cc21)NS(=O)(=O)c1ccc(C)cc1,–,-80.9% [at 11.4 µM]
COc1ccc(COc2ccsc2C(=O)Nc2ccc(Cl)c(Cl)c2)cc1,7.08 µM (active),–
Cc1cc2nc(C3CCCN(C(=O)NCc4ccccc4)C3)[nH]c2cc1C (stereo not given),10 µM (active),–

Structure (SMILES),AC50,"activity, negative = inhibition"
CC(C)=CCc1c(C)nc2ccccc2c1C(=O)O,inactive,–
C#CCSc1nc(Cc2ccc(Cl)cc2)nc2ccccc12,15.8 µM (active),–
O=C(NCCCc1ccccc1)c1cccs1,inactive,–
NCCCc1c(-c2ccccc2)nc(N)[nH]c1=O,–,1.03% [at 11.4 µM]
Cc1cc(C)nc(SCc2nnc(SCC(N)=O)n2Cc2ccco2)n1,15.8 µM (active),–
O=C(NCC1CCCO1)C(c1cccnc1)N(C(=O)Cc1cccs1)c1ccccc1 (stereo not given),3.98 µM (active),–
COc1ccccc1N1CCN(C(=O)/C=C/c2ccc3c(c2)OCO3)CC1,3.55 µM (active),–
CC(Oc1ccc(O)cc1)(P(=O)(O)O)P(=O)(O)O,inactive,–
Nc1ccccc1N=Nc1c(S(=O)(=O)O)cc2cc(S(=O)(=O)O)cc(O)c2c1O,–,-15.9% [at 11.4 µM]
O=C1C[C@H]2C(=O)[C@@H]1[C@@H](C(=O)O)[C@H]2C(=O)O,–,-3.12% [at 11.4 µM]
Cc1ccc(-c2nn(C)c(=O)c3ccccc23)cc1CNC(=O)Cn1nc(-c2ccccc2)c2ccccc2c1=O,–,-27.5% [at 11.4 µM]
O=S(=O)(O)CCCc1cccc2ccccc12,–,-8.32% [at 11.4 µM]
CCN(CC)c1ccc(SS(=O)(=O)O)cc1,inactive,–
COC(=O)[C@@]1(Cc2ccccc2)[C@H]2c3cc(C(=O)N4CCCC4)n(Cc4ccc(O)c(OC)c4)c3C[C@H]2CN1C(=O)c1ccccc1,2 µM (active),–
CC(C)=C[C@H]1[C@@H](COC(=O)c2ccccc2Cl)C1(C)C,–,-18.7% [at 11.4 µM]
CCCCCCCCC(=O)NCc1cc(OC)c(O)cc1I,3.16 µM (active),–
CCOC(=O)CCN1C(=O)[C@H]2[C@H]3[C@H](O)[C@H](O)C/C(=N/O[C@@H]4O[C@@H](COC(C)=O)[C@@H](OC(C)=O)[C@@H](OC(C)=O)[C@H]4OC(C)=O)[C@@H]3CC[C@@H]2C1=O,–,-20.3% [at 11.4 µM]
CCC(=O)Nc1c2c(nc3c1CCC3)CCCC2,inactive,–
CCC1C(=O)N=C(SCC(=O)Nc2ccc(C(=O)OC)cc2)NC1=O (stereo not given),inactive,–
Cc1sc2nc(SCC(=O)C(C)(C)C)n(Cc3ccco3)c(=O)c2c1C,11.2 µM (active),–
c1csc(CNc2nc(-c3ccoc3)nc3ccccc23)c1,7.94 µM (active),–
CC(C)CO/N=C1/C[C@@H](O)[C@@H](O)[C@@H]2[C@@H]3C(=O)N(Cc4ccc5c(c4)OCO5)C(=O)[C@H]3CC[C@H]12,1 µM (active),–
O=c1[nH][nH]c(C(F)(F)F)c1C=Nc1cccc(Cl)c1,inactive,–
CN1CCCN(S(=O)(=O)c2ccc3c(c2)OCCO3)CC1,inactive,–

Structure (SMILES),AC50,"activity, negative = inhibition"
Cc1c(CCO)c(=O)n(C)n1C(=O)c1ccc(F)cc1,inactive,–
CC(=O)Nc1ccc2c(c1)OCCOCCOc1cc(NC(C)=O)ccc1OCCOCCOCCO2,inactive,–
CSc1nc2c(c(C(F)(F)F)n1)CC(C)CC2 (stereo not given),inactive,–
O=C(NC1CCCCC1)C(c1cccs1)N(Cc1cccs1)C(=O)c1ccco1 (stereo not given),3.16 µM (active),–
Cc1ccc(-c2csc(C(C#N)=C3CCCC3)n2)cc1,20 µM (active),–
Cc1cc([C@](C)(N)C(=O)O)ccc1P(=O)(O)O,inactive,–
O=C(CN1C(=O)c2ccccc2C1=O)NC1(C(=O)O)CCCC1,–,-10.2% [at 11.4 µM]
C=CCSc1nnc(-c2cc3c(C(F)(F)F)nn(C)c3s2)n1C,8.91 µM (active),–
S=c1[nH]nc(C2CCCCC2)n1/N=C/c1cccs1,12.6 µM (active),–
Cn1c(=O)c2c(nc(Cc3ccccc3)n2CC(=O)O)n(C)c1=O,–,-2.47% [at 11.4 µM]
Cc1c(Cl)c(S(N)(=O)=O)cc2c1=NC=NS=2(=O)O,–,-13% [at 11.4 µM]
O=C(Nc1ccnc(-c2cccnc2)n1)c1cccc(Cl)c1Cl,4.47 µM (active),–
CC(C)Cn1cnc2c(SCc3ccc(Cl)cc3Cl)nc(N)nc21,3.98 µM (active),–
COc1ccc(Cc2nnc(NC(=O)c3cccc([N+](=O)[O-])c3C)s2)cc1,10 µM (active),–
CCCCCCCCCCCCCCCCCCNC(=O)OC[C@@H](COP(=O)([O-])OCC[n+]1ccsc1)OC,inactive,–
O=C(NCCO)c1cc2c(s1)CCC2,inactive,–
CCCS(=O)(=O)N1CCCC(C(=O)N2CCOCC2)C1 (stereo not given),inactive,–
CCNC(=O)CC1C(=O)N(c2ccc(F)cc2)C(=O)N1CCc1ccc(OC)cc1 (stereo not given),7.08 µM (active),–
O=C1CC[C@](CCc2nc3ccccc3[nH]2)(c2ccccc2)C(=O)N1,–,-26.9% [at 11.4 µM]
CN1CC(c2ccccn2)C2(SC(=S)N(Cc3ccccc3)C2=O)C12C(=O)Nc1ccccc12 (stereo not given),4.47 µM (active),–
COc1ccccc1CN(Cc1cc2cc(C)cc(C)c2[nH]c1=O)Cc1nnnn1CC1CCCO1 (stereo not given),10 µM (active),–
C/C(=N\NC(=O)CC1N=C(Cc2ccccc2)NNC1=O)c1ccc(Cl)cc1Cl (stereo not given),1.26 µM (active),–
N#C/C(=C\c1ccc(O)c(O)c1)C(N)=O,inactive,–
COC(=O)C1=C(C)NC(C)=C([N+](=O)[O-])[C@@H]1c1ccccc1C(F)(F)F,12.6 µM (active),–

Structure (SMILES),AC50,"activity, negative = inhibition"
CC(=O)Nc1nnc(CCN2CCCCC2)s1,inactive,–
CC(C)(C)C(=O)NC(c1ccc(Cl)cc1)[C@]1(C)C[C@H]1C1CCCCC1 (stereo not given in full),12.6 µM (active),–
COc1cccc2c1OC[C@@H](CO)[C@H]2N(C)C(=O)Nc1ccc(Cl)cc1Cl,14.1 µM (active),–
O=c1[nH]c(=O)c2nc3ccccc3nc2[nH]1,inactive,–
Clc1ccc([C@H](Cn2ccnc2)OCc2csc3c(Cl)cccc23)c(Cl)c1,0.794 µM (active),–
COc1cccc(N(C(=O)Cn2nnc(-c3ccc(C)cc3)n2)C(C(=O)NC(C)(C)C)c2c[nH]c3ccccc23)c1 (stereo not given),2.82 µM (active),–
Cc1cc(-c2ccccc2)[nH]c(=O)c1S(=O)(=O)c1ccc(Cl)cc1,inactive,–
NS(=O)(=O)c1cc2c(cc1Cl)N[C@@H](CC1CCCC1)NS2(=O)=O,inactive,–
O=C(c1cc(C(F)(F)F)cc(C(F)(F)F)c1)N1CCC2(CCCN(Cc3nccs3)C2)CC1,20 µM (active),–
COc1ccccc1NC(=O)CCN1C(=O)C2CC=C(Cl)CC2C1=O (stereo not given),14.1 µM (active),–
O=C(O)c1ccc2c3c1cccc3c(=O)n1c3ccccc3nc21,inactive,–
CN1CCN(c2nc(-c3cccc(C#N)c3)nc3ccccc23)CC1,15.8 µM (active),–
O=C(O)CCCSc1nc2ccccc2s1,–,-9.94% [at 11.4 µM]
COc1cccc(C(=O)NCCN2CCOCC2)c1,inactive,–
Cc1ccc(SCCCn2cnc3ccccc3c2=O)cc1,11.2 µM (active),–
OCCNc1nc(NCCC2=CCCCC2)nc(N2CCOCC2)n1,inactive,–
CC(C)C[C@H](NC(=O)[C@@H](O)[C@H](N)Cc1ccccc1)C(=O)O,inactive,–
COc1ccc(-c2cc(=O)c3c(O)cc(O)cc3o2)cc1,2.51 µM (active),–
COC(=O)N1CCC[C@@]2(CCN(c3ccccn3)C2)C1,inactive,–
CN(C)Cc1ccccc1-c1nccc(NCc2cccs2)n1,inactive,–
COc1ncc2nc(-c3cn(C)c4ccccc34)c(=O)n(Cc3ccc(F)cc3)c2n1,6.31 µM (active),–
CN1[C@H](CC(=O)c2ccccc2)CCC[C@H]1C[C@H](O)c1ccccc1,inactive,–
CCC(=O)NC(Nc1sc2c(c1C(=O)OC)CCCC2)(C(F)(F)F)C(F)(F)F,–,-7.25% [at 2.29 µM]
